# Measurements: PubChem BioAssay (NCI)
# This is part of a sample that, as a whole, favours compounds with a hit. Of some 83,000 tested, about 20% had one in any assay.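 Interpretation: 100, growth as untreated; towards 0, rising growth inhibition; 0, no net growth; 0 to -100, cell death. Compounds scoring below 10 were considered active.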 Unmarked numbers belong to inactive results. The source made the active and inactive calls.
# Tests used:
# Experiment in all cases: NCI-60 one-dose screen, 48 h (100 = growth as untreated, 0 = no growth, -100 = all killed)
# Conditions in all cases: 10 µM unless noted
# HCT-15 colon = system: HCT-15 colon
# HT29 colon = system: HT29 colon
# SNB-19 CNS = system: SNB-19 CNS
# U251 CNS = system: U251 CNS
# PC-3 prostate = system: PC-3 prostate
# SK-MEL-5 melanoma = system: SK-MEL-5 melanoma
# UACC-62 melanoma = system: UACC-62 melanoma
# LOX IMVI melanoma = system: LOX IMVI melanoma
# SK-MEL-28 melanoma = system: SK-MEL-28 melanoma
# SK-MEL-2 melanoma = system: SK-MEL-2 melanoma
# EKVX NSCLC = system: EKVX NSCLC
# SN12C renal = system: SN12C renal
# UO-31 renal = system: UO-31 renal
# ACHN renal = system: ACHN renal
# CAKI-1 renal = system: CAKI-1 renal
# A498 renal = system: A498 renal
# CCRF-CEM leukemia = system: CCRF-CEM leukemia
# MOLT-4 leukemia = system: MOLT-4 leukemia
# TK-10 renal = system: TK-10 renal
SMILES,growth (HCT-15 colon) [%],growth (HT29 colon),growth (SNB-19 CNS) [%],growth (U251 CNS) [%],growth (PC-3 prostate) [%],growth (SK-MEL-5 melanoma) [%],growth (UACC-62 melanoma) [%],growth (LOX IMVI melanoma),growth (SK-MEL-28 melanoma) [%],growth (SK-MEL-2 melanoma),growth (EKVX NSCLC) [%],growth (SN12C renal) [%],growth (UO-31 renal),growth (ACHN renal) [%],growth (CAKI-1 renal),growth (A498 renal) [%],growth (CCRF-CEM leukemia),growth (MOLT-4 leukemia),growth (TK-10 renal) [%]
COc1ccc(/C=C2/C(=O)NC(SCC(=O)N3CCN(c4cc5c(cc4F)c(=O)c(C(=O)O)cn5C4CC4)CC3)=NC2N)cc1OC (stereo unspecified),98.9,112%,102,102,99.2,104,102,103%,105,111%,87.6,104,86.9%,104,94.5%,107,99.4%,109%,–
NC1=NC(SCc2ccccc2CCl)c2ncn(Cc3ccccc3CCl)c2N1 (stereo unspecified),76.5,14.4%,74.7,36.8,78.6,48.4,34.2,-80.2% (active),65.2,-4.24% (active),77.9,37.8,61.3%,31.8,32.4%,–,7.36% (active),14.5%,56.2
COc1cc(-c2nn(C(=O)NS(=O)(=O)c3ccccc3)cc2-c2ccncc2)ccc1Cl,97.9,53.9%,95.3,81.6,78.2,95.6,66.7,71.5%,91.8,94.8%,56.1,82.4,69.7%,80.3,84.8%,60.3,92.8%,83.9%,–
COc1cc(/C=C/C(=O)N2CCN(C(=O)/C=C/c3cc(OC)c(OC)c(OC)c3)CC2)cc(OC)c1OC,113,109%,105,103,102,104,89.1,101%,105,110%,114,102,88.5%,106,119%,–,98.6%,95.9%,121
COc1cc(C(=O)/C=C/c2c(C)n([O-])c3ccc(C(F)(F)F)cc3[n+]2=O)cc(OC)c1OC,86.1,5.72% (active),90.9,87.1,91.8,102,91.4,88.4%,98.8,95.5%,115,88.3,47.1%,53.6,-11.9% (active),115,–,65.4%,42.4
N/C(=N\C(N)=N\c1nc2ccccc2s1)c1cccc(Br)c1,44.2,104%,90.9,38.3,63.2,94.6,84.7,33.2%,94.5,106%,73.2,50.7,24.7%,84.8,68.8%,–,55.8%,77.6%,157
CC12CCC3C4(C)COC(c5ccccc5Cl)OC4CCC3(C)C1CC(C1=CCOC1=O)O2 (stereo unspecified),41.2,57.1%,78.7,74.1,47.9,17.1,45.8,58.6%,60.5,77.4%,63.7,70.2,53.9%,58.8,–,50.8,66.8%,–,94.9
N/C(=N\S(=O)(=O)c1ccccc1)Nc1nc2ccccc2s1,104,92.1%,99,96.7,83.9,90.5,76.6,97.5%,109,93.1%,86.9,86.1,74.2%,94.7,89.3%,118,–,99.4%,108
O=Nc1c(-c2cccc([N+](=O)[O-])c2)nc2ncccn12,73.7,79.5%,94.3,96.9,66.5,96.2,92.8,95.4%,115,85.2%,108,91.5,-3.03% (active),29.1,–,103,-27.2% (active),7.7% (active),85
